For twelve compounds, composite z-score results are on record in PubChem BioAssay.

This assay deals with Dickkopf-related protein 1 (Homo sapiens) (UniProt O94907). The assay can be described thus: DKK1 binders on small-molecule microarrays, primary screen, biochemical, small-molecule microarray, 635 nm fluorescence scan (AID 1106).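 Further: score merges emission near 667 nm with signal to noise over three replicate slides.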 The following applies: DKK1 binding, higher = more signal.
Chain of Dickkopf-related protein 1 (Homo sapiens) (O94907 whole entry, looked up): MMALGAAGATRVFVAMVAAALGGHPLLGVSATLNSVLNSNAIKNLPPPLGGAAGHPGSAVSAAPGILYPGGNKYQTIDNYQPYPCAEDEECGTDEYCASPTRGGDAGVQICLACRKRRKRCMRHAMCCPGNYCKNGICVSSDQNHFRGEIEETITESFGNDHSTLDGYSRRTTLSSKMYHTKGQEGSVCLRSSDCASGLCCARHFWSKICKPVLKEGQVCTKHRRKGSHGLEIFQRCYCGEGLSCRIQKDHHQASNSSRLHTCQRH
Compound `O=C1CCCC(C2=CCCCC2=O)C1` (configuration not stated) came in with a composite z-score of 0.923.
`Cn1c(=O)n2n(c1=O)[C@H]1[C@H](O)[C@@H]3O[C@@H]3C(=NOCc3ccccc3)[C@H]1CC2`: the composite z-score was -0.0857.
`CO[C@H](C1CCCCC1)[C@H](C)C=CCC(=O)OCCCc1ccccc1` came in with a composite z-score of 0.287.
On to `COC(=O)[C@H](C)NC(=O)CCC1CC(OC(=O)NCc2ccc3c(c2)OCO3)CC2(CCCC(COC(=O)NCC(c3ccccc3)c3ccccc3)O2)O1` (some centres not stated), for which the composite z-score turned out to be 0.766.
The compound `O=c1n(-c2ccccc2)c(=O)n2n1CC[C@@H]1C(=NOCc3ccccc3)[C@H]3O[C@H]3[C@@H](O)[C@@H]12` came in with a composite z-score of 0.0228.
With `COC(=O)[C@H]1[C@@H](O)[C@@]2(O)c3ccccc3O[C@@]2(c2ccccc2)[C@@H]1c1ccccc1` the figure was 0.384; with `COC(=O)CC=C[C@@H](C)[C@@H](C=NOC(C)CN1CCCc2nc(C)c(C)cc21)OC` (some centres not stated), 0.866; with `COC(=O)[C@H](C)NC(=O)CCC1CC(OC(=O)NCCc2ccc(F)cc2)CC2(CCCC(COC(=O)NCc3cccc(C(F)(F)F)c3)O2)O1` (some centres not stated), 1.41.
Compound `Cc1ccc(S(=O)(=O)N[C@H]2COC(=O)CC=C[C@H](C)[C@@H](NS(=O)(=O)c3ccc(C)cc3)COC(=O)CC=C[C@@H]2C)cc1` showed a composite z-score of 0.486.
In turn, `CON=C1[C@H]2CCn3c(=O)n(-c4ccccc4)c(=O)n3[C@H]2[C@H](O)[C@@H]2O[C@H]12` showed a composite z-score of 0.332.
Consider `C#CCCCON=C1C[C@@H](O)[C@@H](O)[C@@H]2[C@@H]3C(=O)N(C(C)(C)C)C(=O)[C@@H]3CC[C@@H]12`, for which the composite z-score was -1.1.
With `CO[C@H]1COC(=O)CC=C[C@@H](C)[C@H](NS(=O)(=O)c2ccc(C)cc2)COC(=O)CCC[C@@H]1C`, the composite z-score is 1.53.
